More than one record can exist for a structure, and the calls need not agree. Activity calls are given as the source filed them. Rule for the calls: active = hit-call score of the fitted dose curve at least 0.9, where 1 is the maximum; inactive = score below 0.9.

Read-out in this test: Human Leukocyte Antigen - DR isotype (HLADR), HLA-DRA (gene 3122)
Put plainly: BSK_BE3C_HLADR: BioMAP Diversity Plus: BE3C Assay for Human Leukocyte Antigen - DR isotype (HLADR) Biomarker Activity (AID 2283032). Conditions: primary human bronchial epithelial cells; actives raise or lower the signal. Here is the method: BSK_BE3C is a cell-based, multiplexed-readout assay that uses bronchial epithelial cell, a human lung primary cell, with measurements taken at 24 hours after chemical dosing in a 96-well plate.BSK_BE3C_HLADR is an assay component measured in the BSK_BE3C assay. It measures HLA-DR antibody related to regulation of gene expression using ELISA technology.Data from the assay component BSK_BE3C_HLADR was analyzed into 1 assay endpoint. This assay endpoint, BSK_BE3C_HLADR, was analyzed with bidirectional fitting relative to DMSO as the negative control and baseline of activity. Using a type of binding reporter, gain or loss-of-signal activity can be used to understand changes in the signaling as they relate to the gene HLA-DRA. Furthermore, this assay endpoint can be referred to as a primary readout, because this assay has produced multiple assay endpoints where this one serves a signaling function. To generalize the intended target to other relatable targets, this assay endpoint is annotated to the cell adhesion molecules intended target family, where the subfamily is MHC Class II.
The levels of cell surface (or secreted, indicated by the prefix "s") biomarker endpoints were measured by ELISA. Overt cytotoxicity to cells in confluent adherent cultures (all systems other than the BT system) was assessed by measuring total protein levels using sulforhodamine B (SRB) staining in parallel cultures at the time of biomarker measurements, indicated as SRB endpoints. For proliferation assays for adherent cell types, individual cell types are cultured at sub-confluence and relative cell numbers quantified by SRB staining at time points optimized for each system (48 h: 3C and CASM3C systems; 72 h: BT and HDF3CGF systems; 96 h: SAg system). SRB was performed by staining cells with 0.1% SRB after fixation with 10% TCA and reading wells at 560 nm.Viability and proliferation of PBMC (T cells) was quantified by Alamar Blue reduction for the SAg and BT systems. For PBMC viability (referred to as PBMC Cytotoxicity within the assay endpoint names), cells were plated (75,000/well in a 96-well plate) and then chemical samples added for 1 h before addition of activators, SEB and TSST-1 (20 ng/mL final concentration each). Cells were incubated for 90 h. Then, Alamar Blue (20 uL/well) (Invitrogen, Cat DAL1100) was added for 6 h, and the plates were read with a fluorescence microplate reader at 546/580 nm (excitation/emission). For PBMC proliferation, cells were plated and activated as above but incubated for only 16 h prior to addition of Alamar Blue. Plates were read after 6 h.
`O=[N+]([O-])c1cccc2ccccc12`: the outcome was inactive.
Regarding `NC(=O)CCl`, the result was inactive.
With `CC(C)=CC1C(C(=O)OCc2cccc(Oc3ccccc3)c2)C1(C)C` (stereo not given), the result was inactive.
`O=C(Cc1ccccc1)OCCc1ccccc1`: the result was inactive.
With `Oc1c(Cl)cc(Cl)cc1Cl`, the outcome was inactive.
For the compound `N#CCCC(Br)(C#N)CBr` (stereo not given), the AC50 was 27.9 µM (active).
With `Oc1c(Br)cc(Br)cc1Br`, the AC50 is 12.6 µM (active).
Turning to `CN(C)C(=S)S`, the concentration at half-maximal activity (AC50) was 25.1 µM (active).
As to `O=C(O)COc1cc(Cl)c(Cl)cc1Cl`, the outcome was inactive.
For `Clc1cccc(Cl)c1`, the result was inactive.
On to `Cc1cc(C(C)(C)c2ccc(O)c(C)c2)ccc1O`, for which the AC50 is 10 µM (active).
Turning to `O=C(CCl)NCO`, the outcome was inactive.
Regarding `CC(C)(COCC1CO1)COCC1CO1` (stereo not given), the result was inactive.
As to `Cc1cc(Cl)ccc1N`, the result was inactive.
Consider `CC(C)O.CC(C)O.OCCN(CCO)CCO.OCCN(CCO)CCO.[Ti]`, for which the result was inactive.
On to `CC1(C)[C@H](C(=O)O[C@H](C#N)c2cccc(Oc3ccccc3)c2)[C@@H]1/C=C(\Cl)C(F)(F)F`, for which the AC50 is 0.0141 µM (active) and the outcome was inactive.
On to `CC(C=O)Cc1ccc2c(c1)OCO2` (stereo not given), for which the result was inactive.
For `CCOP(=S)(OCC)SCS(=O)(=O)C(C)(C)C`, the outcome was inactive.
In the case of `CC(C)N(C(=O)CCl)c1ccccc1`, the AC50 is 20 µM (active).
Take `Clc1cccc(Cl)c1Cl`: the outcome was inactive.
In the case of `OCCCCO`, the outcome was inactive.
Take `O=C(O)C1(c2ccc3c(c2)OC[C@H](Cc2ccc(-c4ccccc4)cc2)[C@H]3O)CCCC1`: the AC50 is 7.34 µM (active).
With `CCC(C)(C#N)N=NC(C)(C#N)CC` (stereo not given), the outcome was inactive.
For the compound `O=C1C=CC(=O)c2ccccc21`, the AC50 is 3.32 µM (active).
For `Nc1ccc(N)cc1`, the outcome was inactive.
On to `CCN(CC)C(=O)C(Cl)=C(C)OP(=O)(OC)OC`, for which the result was inactive.
Same read-out and setting: for `CCCCN(CCCC)C(=S)[S-].CCCCN(CCCC)C(=S)[S-].[Ni+2]` the value was “inactive”.
Regarding `N#Cc1cccnc1`, the outcome was inactive.
As to `c1ccc2sc(SNC3CCCCC3)nc2c1`, the outcome was inactive.
On to `Nc1c(Oc2ccccc2)cc(O)c2c1C(=O)c1ccccc1C2=O`, for which the result was inactive.
Consider `CCOC(=O)CC(=O)CCl`, for which the AC50 was 20 µM (active).
As to `CCCCCCCCCCCCN(C)C`, the result was inactive.
For the compound `Cc1cc(Cl)ccc1OC(C)C(=O)O` (stereo not given), the outcome was inactive.
Turning to `Oc1cccc(-c2ccccc2)c1`, the result was inactive.
`COCC(=O)N(c1c(C)cccc1C)[C@H](C)C(=O)OC`: the outcome was inactive.
For `CCCCOC(=O)COC(=O)c1ccccc1C(=O)OCCCC`, the result was inactive.
Turning to `O=c1oc2ccccc2c(O)c1C(CC(O)c1ccc(-c2ccc(Br)cc2)cc1)c1ccccc1` (stereo not given), the AC50 was 5.4 µM (active).
On to `COc1ccccc1N`, for which the outcome was inactive.
Turning to `CC(C)(C)c1cc([N+](=O)[O-])cc(C(C)(C)C)c1O`, the outcome was inactive.

Values taken from PubChem BioAssay (EPA / NIEHS).
